Experimental data reported in PubChem BioAssay (NCATS).
Results filed as inconclusive are left out. Values without a mark were called inactive. Activity calls are given as the source filed them. The call rests on the fitted dose curve; in most records, active means well fitted inhibition curve with a large enough effect; inconclusive means small, poorly fitted or top-dose-only effect; inactive means no such curve, though single readings can be large or run the other way.
On the % scale 0 is the no-effect control and ±100 the full control effect; potency means the concentration at half of the fitted maximal effect.

Assay: qHTS for Inhibitors of the Aldehyde Dehydrogenase Family (ALDH1A2, ALDH1A3, ALDH2, ALDH3A1) (AID 2061307); further: nearly all actives have a fitted effect of over 50% in size; on Potency: test system not described further here
Conditions: ALDH inhibition qHTS; series mostly up to 50.3 µM; activity change, negative = inhibition: at the top concentration
In the case of Cc1cccc2c1NC(=O)C2(O)CC(=O)c1ccco1 (configuration not stated), the Potency is reported as 0.565 µM (active). With CC(=O)c1ccc(NC(=O)c2cnn(-c3cccc(F)c3)c2-n2cccc2)cc1 the “activity change, negative = inhibition” value was -80.6% [at 34.4 µM]. In the case of c1ccc(CCN(Cc2ccccc2)C2CCN(c3ccccc3)CC2)cc1, the “activity change, negative = inhibition” value is reported as -12.4%. For CCc1ccc(NC(=O)c2cc3c(=O)n(Cc4cccnc4)ccc3nc2C)cc1, the “activity change, negative = inhibition” value was -73.7% [at 34.4 µM]. For COc1ccc(-c2ccncc2)cc1OC, the “activity change, negative = inhibition” value was -17.3%. With Cc1ccccc1OCC(O)Cn1c(NCc2ccccc2)nc2c1c(=O)n(C)c(=O)n2C (configuration not stated) the “activity change, negative = inhibition” value was -26.5%. With Cc1c(NCCOc2ccccc2F)cccc1C(N)=O the “activity change, negative = inhibition” value was -34% [at 34.4 µM]. In the case of COc1ccc(CC2NCCC3=CC(=O)CCC32)cc1O (configuration not stated), the “activity change, negative = inhibition” value is reported as 0%. With O=C(O)c1cc(-c2cccs2)nc2cc(Br)ccc12 the Potency was 10.1 µM (active). For Cc1sc(NC(=O)Cc2ccc3c(c2)OCO3)nc1-c1ccc2c(c1)CCN2C(=O)c1cncn1C, the Potency was 7.94 µM (active). In the case of COc1ccc(NC(=O)c2cc(C3CC3)nc3c2c(C)nn3-c2ccccc2)cc1OC, the “activity change, negative = inhibition” value is reported as -64.4% [at 34.4 µM]. With CN(C)CC(=O)NC1CCCc2c1cnn2-c1ccc(OCCOCCOCCNC(=O)OC(C)(C)C)cc1 (configuration not stated) the “activity change, negative = inhibition” value was -1.55%. In the case of O=C(Nc1ccc(S(=O)(=O)N2CCOC(c3ccccc3)C2)cc1)c1ccc(CN2CCc3ccccc3C2)cc1 (configuration not stated), the “activity change, negative = inhibition” value is reported as 1.44%. For O=[N+]([O-])c1ccc(S(=O)(=O)Nc2nc(-c3ccccc3)cs2)cc1, the Potency was 3.57 µM (active). With NC(=O)c1cccc2c1CCCN2C(=O)c1csc(-c2ccc(Cl)cc2)n1 the “activity change, negative = inhibition” value was 0%. With CC(C)(C)CNc1ncnc2ccc(-c3ccc4c(c3)OCO4)cc12 the “activity change, negative = inhibition” value was 88.6%. In the case of CSc1ccc(-c2csc(N3CCC(C(N)=O)CC3)n2)cc1, the Potency is reported as 4 µM (active).
